PubChem BioAssay AID1159580 (chemical genetic matrix, 2015)
Where “and” joins values, the source holds several entries; their conditions need not be identical. Equal values may be shown once. Hit rate of the full screen: of about 5,500 compounds, about 2,000 (36%) were called active. Another 18% or so got no clear call; they are omitted. No stated cut-off is given here; in the data, active means normalized growth mostly below about 0.91 (no sharp cut-off); inconclusive means no clear call, values can overlap the other calls; inactive means mostly above about 0.92. The list shows a part of the results.

Test: chemical genetic growth profiling, strain panel (AID 1159580);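 further: tested at 20 µM; growth read once vehicle control cultures reached saturation at 30 °C; 1 = growth at the plate median or of vehicle wells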
Conditions: growth OD

Measured: normalized growth

CC(C)Cn1c(=O)n(C)c(=O)c2[nH]cnc21
inactive: S. cerevisiae deletion strains, locus YJR075W, strain HOC1, stronger effect = lower value 0.999 | S. cerevisiae deletion strains, locus YKL009W, strain mrt4, stronger effect = lower value 0.969 | S. cerevisiae deletion strains, locus YKL068W, stronger effect = lower value 0.991 | S. cerevisiae deletion strains, locus YKL085W, strain MDH1 (second series), stronger effect = lower value 0.983 | S. cerevisiae deletion strains, locus YKL085W, strain MDH1, stronger effect = lower value 0.983 | S. cerevisiae deletion strains, locus YKL160W, strain elf1, stronger effect = lower value 0.986 and 0.992 | S. cerevisiae deletion strains, locus YKL190W, strain CNB1, stronger effect = lower value 1.01 | S. cerevisiae deletion strains, locus YKR001C, strain vps1, stronger effect = lower value 0.967 | S. cerevisiae deletion strains, locus YKR026C, strain gcn3, stronger effect = lower value 0.985 and 1.01 | S. cerevisiae deletion strains, locus YKR091W, strain srl3, stronger effect = lower value 0.988 and 1 | S. cerevisiae deletion strains, locus YLL001W, strain dnm1, stronger effect = lower value 0.994 and 1.01 | S. cerevisiae deletion strains, locus YLL026W, stronger effect = lower value 0.999 and 1.01 | S. cerevisiae deletion strains, locus YLL041C, strain sdh2, stronger effect = lower value 0.997 and 1 | S. cerevisiae deletion strains, locus YLR027C, strain aat2, stronger effect = lower value 1 and 1.01 | S. cerevisiae deletion strains, locus YLR039C, strain RIC1, stronger effect = lower value 0.953 | S. cerevisiae deletion strains, locus YLR058C, strain SHM2, stronger effect = lower value 0.991 | S. cerevisiae deletion strains, locus YLR102C, strain apc9, stronger effect = lower value 0.99 | S. cerevisiae deletion strains, locus YLR113W, strain HOG1, stronger effect = lower value 1.01 and 0.985 | S. cerevisiae deletion strains, locus YLR221C, strain rsa3, stronger effect = lower value 1 and 1.04 | S. cerevisiae deletion strains, locus YLR258W, strain gsy2, stronger effect = lower value 0.988 and 1.02 | S. cerevisiae deletion strains, locus YLR262C, strain YPT6 (second series), stronger effect = lower value 1.01 and 0.998 | S. cerevisiae deletion strains, locus YLR262C, strain YPT6, stronger effect = lower value 0.966 | S. cerevisiae deletion strains, locus YLR268W, strain sec22, stronger effect = lower value 0.978 | S. cerevisiae deletion strains, locus YLR320W, strain mms22, stronger effect = lower value 1 and 1.04 | S. cerevisiae deletion strains, locus YLR330W, strain CHS5, stronger effect = lower value 0.991 | S. cerevisiae deletion strains, locus YLR342W, strain FKS1 (second series), stronger effect = lower value 0.953 | S. cerevisiae deletion strains, locus YLR342W, strain FKS1, stronger effect = lower value 1 and 1.01 | S. cerevisiae deletion strains, locus YLR357W, strain rsc2, stronger effect = lower value 1.03 and 1 | S. cerevisiae deletion strains, locus YLR370C, strain arc18, stronger effect = lower value 1 and 1.03 | S. cerevisiae deletion strains, locus YLR371W, strain rom2, stronger effect = lower value 0.982 | S. cerevisiae deletion strains, locus YLR384C, strain iki3, stronger effect = lower value 0.985 and 1.01 | S. cerevisiae deletion strains, locus YLR418C, strain cdc73, stronger effect = lower value 1.02 | S. cerevisiae deletion strains, locus YML016C, strain PPZ1, stronger effect = lower value 0.988 | S. cerevisiae deletion strains, locus YML032C, strain rad52, stronger effect = lower value 0.973 | S. cerevisiae deletion strains, locus YML120C, strain ndi1, stronger effect = lower value 1.01 and 0.981 | S. cerevisiae deletion strains, locus YML124C, strain tub3, stronger effect = lower value 0.981 | S. cerevisiae deletion strains, locus YMR058W, strain fet3, stronger effect = lower value 1.01 and 1.03 | S. cerevisiae deletion strains, locus YMR078C, strain ctf18, stronger effect = lower value 0.98 | S. cerevisiae deletion strains, locus YMR125W, strain sto1, stronger effect = lower value 0.998 and 0.978 | S. cerevisiae deletion strains, locus YMR129W, stronger effect = lower value 0.994 and 1 | S. cerevisiae deletion strains, locus YMR205C, strain PFK2, stronger effect = lower value 0.991 and 0.986 | S. cerevisiae deletion strains, locus YMR223W, strain ubp8, stronger effect = lower value 0.973 | S. cerevisiae deletion strains, locus YMR231W, strain pep5, stronger effect = lower value 1 and 1.01 | S. cerevisiae deletion strains, locus YMR263W, strain SAP30, stronger effect = lower value 1.01 | S. cerevisiae deletion strains, locus YMR307W, strain GAS1, stronger effect = lower value 0.924 | S. cerevisiae deletion strains, locus YNL067W, strain RPL9B, stronger effect = lower value 0.999 | S. cerevisiae deletion strains, locus YNL071W, strain lat1, stronger effect = lower value 1.02 and 1 | S. cerevisiae deletion strains, locus YNL128W, strain TEP1, stronger effect = lower value 1.01 | S. cerevisiae deletion strains, locus YNL153C, strain GIM3, stronger effect = lower value 1.02 | S. cerevisiae deletion strains, locus YNL175C, strain NOP13, stronger effect = lower value 0.999 | S. cerevisiae deletion strains, locus YNL183C, strain NPR1, stronger effect = lower value 0.928 and 0.909 | S. cerevisiae deletion strains, locus YNL197C, strain WHI3, stronger effect = lower value 0.986 | S. cerevisiae deletion strains, locus YNL209W, strain ssb2, stronger effect = lower value 1.02 and 0.995 | S. cerevisiae deletion strains, locus YNL224C, strain SQS1, stronger effect = lower value 0.998 | S. cerevisiae deletion strains, locus YNL233W, strain BNI4, stronger effect = lower value 0.998 | S. cerevisiae deletion strains, locus YNL248C, strain rpa49, stronger effect = lower value 0.996 and 1.06 | S. cerevisiae deletion strains, locus YNL250W, strain rad50, stronger effect = lower value 0.98 | S. cerevisiae deletion strains, locus YNL271C, strain bni1, stronger effect = lower value 0.999 | S. cerevisiae deletion strains, locus YNL298W, strain CLA4, stronger effect = lower value 0.983 | S. cerevisiae deletion strains, locus YNL307C, strain MCK1, stronger effect = lower value 0.976 | S. cerevisiae deletion strains, locus YNL322C, strain KRE1 (second series), stronger effect = lower value 0.996 and 0.988 | S. cerevisiae deletion strains, locus YNL322C, strain KRE1, stronger effect = lower value 0.993 and 0.979 | S. cerevisiae deletion strains, locus YNR049C, strain mso1, stronger effect = lower value 0.992 and 1.01 | S. cerevisiae deletion strains, locus YNR052C, strain pop2, stronger effect = lower value 0.989 | S. cerevisiae deletion strains, locus YOL006C, strain TOP1, stronger effect = lower value 0.998 | S. cerevisiae deletion strains, locus YOL012C, strain htz1 2.1 | S. cerevisiae deletion strains, locus YOL147C, strain pex11, stronger effect = lower value 0.985 | S. cerevisiae deletion strains, locus YOR001W, strain rrp6, stronger effect = lower value 1.01 and 1.05 | S. cerevisiae deletion strains, locus YOR061W, strain CKA2, stronger effect = lower value 0.993 | S. cerevisiae deletion strains, locus YOR069W, strain VPS5, stronger effect = lower value 0.987 | S. cerevisiae deletion strains, locus YOR070C, strain gyp1, stronger effect = lower value 1 and 1.01 | S. cerevisiae deletion strains, locus YOR080W, strain dia2, stronger effect = lower value 1.01 | S. cerevisiae deletion strains, locus YOR083W, strain WHI5 (second series), stronger effect = lower value 0.998 | S. cerevisiae deletion strains, locus YOR083W, strain WHI5, stronger effect = lower value 0.958 and 0.992 | S. cerevisiae deletion strains, locus YOR106W, strain vam3, stronger effect = lower value 1 and 0.973 | S. cerevisiae deletion strains, locus YOR136W, strain idh2, stronger effect = lower value 0.981 | S. cerevisiae deletion strains, locus YOR144C, strain elg1, stronger effect = lower value 0.987 | S. cerevisiae deletion strains, locus YOR184W, strain ser1, stronger effect = lower value 0.96 | S. cerevisiae deletion strains, locus YOR231W, strain MKK1, stronger effect = lower value 1.01 and 0.96 | S. cerevisiae deletion strains, locus YOR265W, strain rbl2, stronger effect = lower value 1 | S. cerevisiae deletion strains, locus YOR270C, strain vph1, stronger effect = lower value 0.997 and 1.08 | S. cerevisiae deletion strains, locus YOR290C, strain snf2, stronger effect = lower value 0.994 and 0.97 | S. cerevisiae deletion strains, locus YOR316C, strain cot1, stronger effect = lower value 0.993 | S. cerevisiae deletion strains, locus YPL051W, strain arl3, stronger effect = lower value 0.997 and 1.02 | S. cerevisiae deletion strains, locus YPL055C, strain LGE1, stronger effect = lower value 1.03 | S. cerevisiae deletion strains, locus YPL078C, strain atp4, stronger effect = lower value 1 and 0.993 | S. cerevisiae deletion strains, locus YPL106C, strain sse1, stronger effect = lower value 0.998 and 1.02 | S. cerevisiae deletion strains, locus YPL240C, strain hsp82, stronger effect = lower value 1 and 1.01 | S. cerevisiae deletion strains, locus YPL241C, strain CIN2, stronger effect = lower value 0.992 | S. cerevisiae deletion strains, locus YPL256C, strain CLN2, stronger effect = lower value 0.993 and 0.947 | S. cerevisiae deletion strains, locus YPR119W, strain clb2, stronger effect = lower value 0.993 | S. cerevisiae deletion strains, locus YPR141C, strain kar3, stronger effect = lower value 0.975 | S. cerevisiae deletion strains, locus YPR163C, strain tif3, stronger effect = lower value 0.998 | S. cerevisiae deletion strains, locus YPR167C, strain met16, stronger effect = lower value 0.988 | S. cerevisiae deletion strains, strain wtn01, stronger effect = lower value 0.988 | S. cerevisiae strains, strain wild type, stronger effect = lower value 0.995
